In test [1] the target is T1, Mitogen-activated protein kinase 12 (Homo sapiens) (UniProt P53778).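 Further: values are averaged p38gamma kinase inhibition readings, compounds tested at 1 µM.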
T1 sequence (whole entry): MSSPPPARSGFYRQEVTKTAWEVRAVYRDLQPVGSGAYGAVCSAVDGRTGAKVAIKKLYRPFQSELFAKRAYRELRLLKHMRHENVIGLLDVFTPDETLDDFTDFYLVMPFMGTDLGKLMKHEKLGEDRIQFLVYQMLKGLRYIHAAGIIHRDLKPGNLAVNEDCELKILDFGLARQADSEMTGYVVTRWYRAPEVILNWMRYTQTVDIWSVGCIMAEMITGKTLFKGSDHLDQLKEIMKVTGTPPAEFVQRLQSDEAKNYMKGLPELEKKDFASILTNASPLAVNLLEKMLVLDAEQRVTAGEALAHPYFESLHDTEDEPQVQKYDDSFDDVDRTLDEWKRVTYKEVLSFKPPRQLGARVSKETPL
The conditions noted are these: at 1 µM.

The target of test [2] is SRSF protein kinase 1 (Homo sapiens) (UniProt Q96SB4). The conditions noted are these: at 0.1 µM.
For test [3] the target is unchanged. The conditions noted are these: at 1 µM.
The target in test [4] is Phosphatidylinositol 4,5-bisphosphate 3-kinase catalytic subunit alpha isoform (Homo sapiens) (UniProt P42336). The conditions noted are these: at 0.1 µM.
The target is the same in test [5]. The conditions noted are these: at 1 µM.
The target of test [6] is T2, Phosphatidylinositol 4,5-bisphosphate 3-kinase catalytic subunit delta isoform (Homo sapiens) (UniProt O00329).
T2 sequence (whole entry): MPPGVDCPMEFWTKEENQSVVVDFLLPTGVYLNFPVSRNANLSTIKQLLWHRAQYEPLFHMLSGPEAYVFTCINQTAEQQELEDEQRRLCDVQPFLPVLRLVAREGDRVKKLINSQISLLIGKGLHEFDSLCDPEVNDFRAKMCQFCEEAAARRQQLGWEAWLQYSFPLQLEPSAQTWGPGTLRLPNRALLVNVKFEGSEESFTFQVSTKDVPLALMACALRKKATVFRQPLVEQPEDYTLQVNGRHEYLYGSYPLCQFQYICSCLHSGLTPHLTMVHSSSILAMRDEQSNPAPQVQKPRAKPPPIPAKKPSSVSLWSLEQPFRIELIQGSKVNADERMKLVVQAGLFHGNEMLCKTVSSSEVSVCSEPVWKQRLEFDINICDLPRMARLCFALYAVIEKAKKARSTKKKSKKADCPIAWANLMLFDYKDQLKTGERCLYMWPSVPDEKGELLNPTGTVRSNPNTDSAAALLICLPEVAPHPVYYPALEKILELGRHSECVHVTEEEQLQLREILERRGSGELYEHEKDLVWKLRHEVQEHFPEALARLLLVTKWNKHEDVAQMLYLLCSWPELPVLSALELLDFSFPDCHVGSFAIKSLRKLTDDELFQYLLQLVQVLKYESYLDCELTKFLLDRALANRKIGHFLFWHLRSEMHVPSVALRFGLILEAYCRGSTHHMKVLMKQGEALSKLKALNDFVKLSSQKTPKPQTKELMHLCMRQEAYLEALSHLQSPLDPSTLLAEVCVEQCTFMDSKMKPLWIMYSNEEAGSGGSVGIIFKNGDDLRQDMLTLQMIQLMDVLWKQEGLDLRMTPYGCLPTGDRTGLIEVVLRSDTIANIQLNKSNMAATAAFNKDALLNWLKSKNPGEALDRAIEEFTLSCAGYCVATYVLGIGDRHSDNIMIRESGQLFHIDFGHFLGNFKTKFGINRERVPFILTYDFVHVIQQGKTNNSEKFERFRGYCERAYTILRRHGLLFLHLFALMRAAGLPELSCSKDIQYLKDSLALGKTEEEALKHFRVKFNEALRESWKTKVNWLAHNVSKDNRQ
The conditions noted are these: at 0.1 µM.

The target of test [7] is T2, Phosphatidylinositol 4,5-bisphosphate 3-kinase catalytic subunit delta isoform (Homo sapiens). The conditions noted are these: at 1 µM.
Test [8] deals with Phosphatidylinositol 4-kinase beta (Homo sapiens) (UniProt Q9UBF8). The conditions noted are these: at 0.1 µM.
For test [9] the target is unchanged. To be noted: at 1 µM.
Test [10] addresses Sphingosine kinase 1 (Homo sapiens) (UniProt Q9NYA1). The conditions noted are these: at 0.1 µM.
For test [11] the target is unchanged. To be noted: at 1 µM.
For test [12], the target named is T3, Sphingosine kinase 2 (Homo sapiens) (UniProt Q9NRA0).
T3 sequence (whole entry): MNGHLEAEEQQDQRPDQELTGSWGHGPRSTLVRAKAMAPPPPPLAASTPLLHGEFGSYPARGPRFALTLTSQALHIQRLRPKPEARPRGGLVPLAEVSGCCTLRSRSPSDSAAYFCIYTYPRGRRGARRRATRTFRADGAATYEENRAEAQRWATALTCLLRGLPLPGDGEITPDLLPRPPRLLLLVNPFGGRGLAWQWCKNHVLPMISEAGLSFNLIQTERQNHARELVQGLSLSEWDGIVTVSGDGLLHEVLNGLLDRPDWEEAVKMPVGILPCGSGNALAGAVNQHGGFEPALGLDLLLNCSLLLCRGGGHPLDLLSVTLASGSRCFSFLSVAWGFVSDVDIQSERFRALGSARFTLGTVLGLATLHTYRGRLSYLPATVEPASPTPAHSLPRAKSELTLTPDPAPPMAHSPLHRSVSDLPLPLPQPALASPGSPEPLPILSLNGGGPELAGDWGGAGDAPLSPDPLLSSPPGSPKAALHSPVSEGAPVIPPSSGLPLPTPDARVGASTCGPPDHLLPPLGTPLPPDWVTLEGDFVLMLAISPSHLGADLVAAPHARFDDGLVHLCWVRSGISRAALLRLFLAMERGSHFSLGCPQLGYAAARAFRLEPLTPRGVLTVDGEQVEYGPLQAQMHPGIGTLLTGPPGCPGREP
To be noted: at 0.1 µM.

Test [13] deals with T3, Sphingosine kinase 2 (Homo sapiens). To be noted: at 1 µM.
In test [14] the target is Casein kinase II subunit alpha (Homo sapiens) (UniProt P68400). The conditions noted are these: at 0.1 µM.
The target is the same in test [15]. The conditions noted are these: at 1 µM.
Test [16] deals with T4, Inhibitor of nuclear factor kappa-B kinase subunit alpha (Homo sapiens) (UniProt O15111).
T4 sequence (whole entry): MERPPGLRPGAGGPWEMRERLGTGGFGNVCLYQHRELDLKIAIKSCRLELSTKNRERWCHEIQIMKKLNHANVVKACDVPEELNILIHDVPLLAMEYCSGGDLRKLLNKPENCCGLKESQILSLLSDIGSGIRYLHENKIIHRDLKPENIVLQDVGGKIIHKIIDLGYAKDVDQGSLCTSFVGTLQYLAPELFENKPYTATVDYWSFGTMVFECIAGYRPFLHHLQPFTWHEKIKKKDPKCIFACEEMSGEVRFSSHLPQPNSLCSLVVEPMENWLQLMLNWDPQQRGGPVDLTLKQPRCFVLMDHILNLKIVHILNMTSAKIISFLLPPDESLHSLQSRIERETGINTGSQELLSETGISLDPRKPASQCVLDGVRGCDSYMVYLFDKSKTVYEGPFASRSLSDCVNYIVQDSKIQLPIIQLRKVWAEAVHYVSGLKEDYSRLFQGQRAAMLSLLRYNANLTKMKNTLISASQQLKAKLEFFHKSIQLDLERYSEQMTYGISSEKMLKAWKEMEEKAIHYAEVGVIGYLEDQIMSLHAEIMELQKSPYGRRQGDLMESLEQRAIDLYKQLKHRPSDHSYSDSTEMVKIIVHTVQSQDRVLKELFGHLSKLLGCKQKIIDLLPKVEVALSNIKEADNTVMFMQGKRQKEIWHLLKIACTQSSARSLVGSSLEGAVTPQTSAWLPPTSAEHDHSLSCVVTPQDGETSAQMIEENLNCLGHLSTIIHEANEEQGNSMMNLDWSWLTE
The conditions noted are these: at 0.1 µM.

The target in test [17] is T4, Inhibitor of nuclear factor kappa-B kinase subunit alpha (Homo sapiens). To be noted: at 1 µM.
For test [18], the target named is T5, Inhibitor of nuclear factor kappa-B kinase subunit beta (Homo sapiens) (UniProt O14920).
T5 sequence (whole entry): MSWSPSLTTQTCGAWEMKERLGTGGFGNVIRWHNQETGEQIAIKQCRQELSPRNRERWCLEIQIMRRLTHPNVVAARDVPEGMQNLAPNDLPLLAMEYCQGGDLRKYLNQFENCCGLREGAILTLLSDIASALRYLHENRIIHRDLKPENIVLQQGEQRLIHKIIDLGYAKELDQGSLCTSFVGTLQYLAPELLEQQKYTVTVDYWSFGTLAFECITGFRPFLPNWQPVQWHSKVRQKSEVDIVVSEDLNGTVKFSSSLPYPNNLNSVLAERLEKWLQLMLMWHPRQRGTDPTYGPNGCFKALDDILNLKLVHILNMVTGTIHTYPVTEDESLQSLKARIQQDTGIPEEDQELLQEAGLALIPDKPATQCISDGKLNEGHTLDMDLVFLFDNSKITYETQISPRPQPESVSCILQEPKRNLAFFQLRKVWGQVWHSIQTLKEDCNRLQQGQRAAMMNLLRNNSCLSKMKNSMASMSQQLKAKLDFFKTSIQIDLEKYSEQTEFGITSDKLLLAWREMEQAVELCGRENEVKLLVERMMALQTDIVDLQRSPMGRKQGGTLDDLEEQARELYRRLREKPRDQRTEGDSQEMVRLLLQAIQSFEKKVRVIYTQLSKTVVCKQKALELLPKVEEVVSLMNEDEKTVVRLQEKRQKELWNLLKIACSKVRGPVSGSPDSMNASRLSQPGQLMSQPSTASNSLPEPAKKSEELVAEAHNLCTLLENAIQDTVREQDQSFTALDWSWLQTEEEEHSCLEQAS
The conditions noted are these: at 0.1 µM.

Test [19] has as its target T5, Inhibitor of nuclear factor kappa-B kinase subunit beta (Homo sapiens). To be noted: at 1 µM.
Test [20] has as its target T6, Inhibitor of nuclear factor kappa-B kinase subunit epsilon (Homo sapiens) (UniProt Q14164).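 Further: mean inhibition of IKKε reported, from the GSK PKIS dataset.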
T6 sequence (whole entry): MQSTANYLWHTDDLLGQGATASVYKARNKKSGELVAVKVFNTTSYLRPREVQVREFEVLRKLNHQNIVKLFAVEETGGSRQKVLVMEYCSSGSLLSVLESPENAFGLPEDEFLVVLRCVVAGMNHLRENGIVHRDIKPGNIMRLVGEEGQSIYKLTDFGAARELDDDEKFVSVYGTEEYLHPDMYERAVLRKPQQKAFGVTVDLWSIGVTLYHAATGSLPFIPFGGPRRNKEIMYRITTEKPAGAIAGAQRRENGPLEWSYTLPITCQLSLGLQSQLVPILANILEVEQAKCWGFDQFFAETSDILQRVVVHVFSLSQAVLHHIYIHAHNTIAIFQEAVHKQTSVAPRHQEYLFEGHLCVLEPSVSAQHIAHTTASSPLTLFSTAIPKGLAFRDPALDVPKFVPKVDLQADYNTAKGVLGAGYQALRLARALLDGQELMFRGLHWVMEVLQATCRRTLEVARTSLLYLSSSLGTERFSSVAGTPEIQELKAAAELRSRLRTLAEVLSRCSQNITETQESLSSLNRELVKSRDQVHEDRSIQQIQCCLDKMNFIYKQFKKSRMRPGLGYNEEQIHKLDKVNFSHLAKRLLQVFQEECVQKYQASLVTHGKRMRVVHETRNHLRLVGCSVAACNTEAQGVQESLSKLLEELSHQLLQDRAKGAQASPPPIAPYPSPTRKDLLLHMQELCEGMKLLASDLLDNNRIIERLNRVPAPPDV
To be noted: at 0.1 µM.

Chain of Phosphatidylinositol 4,5-bisphosphate 3-kinase catalytic subunit alpha isoform (Homo sapiens) (P42336 whole entry, canonical isoform): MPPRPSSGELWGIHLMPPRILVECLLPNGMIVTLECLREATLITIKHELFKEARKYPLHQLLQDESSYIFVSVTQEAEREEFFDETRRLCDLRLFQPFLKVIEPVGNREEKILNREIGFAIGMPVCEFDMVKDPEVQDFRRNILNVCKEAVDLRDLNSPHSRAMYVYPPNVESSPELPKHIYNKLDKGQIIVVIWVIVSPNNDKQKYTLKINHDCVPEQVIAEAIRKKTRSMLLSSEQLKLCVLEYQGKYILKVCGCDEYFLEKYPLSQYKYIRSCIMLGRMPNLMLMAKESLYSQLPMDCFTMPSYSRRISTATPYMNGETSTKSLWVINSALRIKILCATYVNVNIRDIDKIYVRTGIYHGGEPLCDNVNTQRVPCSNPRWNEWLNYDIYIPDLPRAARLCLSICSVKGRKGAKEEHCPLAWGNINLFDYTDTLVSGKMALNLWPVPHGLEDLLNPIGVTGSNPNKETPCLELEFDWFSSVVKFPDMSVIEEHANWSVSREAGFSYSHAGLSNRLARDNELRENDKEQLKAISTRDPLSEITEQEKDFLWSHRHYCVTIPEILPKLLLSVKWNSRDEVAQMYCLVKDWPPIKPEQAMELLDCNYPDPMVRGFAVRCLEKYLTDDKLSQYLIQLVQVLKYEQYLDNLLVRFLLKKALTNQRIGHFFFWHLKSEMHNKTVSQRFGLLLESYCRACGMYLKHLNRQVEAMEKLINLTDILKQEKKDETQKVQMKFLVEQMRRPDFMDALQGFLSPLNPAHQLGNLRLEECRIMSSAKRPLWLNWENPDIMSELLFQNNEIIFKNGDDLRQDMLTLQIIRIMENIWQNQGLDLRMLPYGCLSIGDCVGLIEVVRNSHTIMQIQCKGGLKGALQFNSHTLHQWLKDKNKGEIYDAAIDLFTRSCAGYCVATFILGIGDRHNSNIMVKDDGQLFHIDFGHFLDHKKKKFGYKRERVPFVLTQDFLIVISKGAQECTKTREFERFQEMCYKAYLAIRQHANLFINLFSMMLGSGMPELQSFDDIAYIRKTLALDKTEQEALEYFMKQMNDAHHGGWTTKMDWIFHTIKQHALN
Chain of Phosphatidylinositol 4-kinase beta (Homo sapiens) (Q9UBF8 2-816 limits assumed): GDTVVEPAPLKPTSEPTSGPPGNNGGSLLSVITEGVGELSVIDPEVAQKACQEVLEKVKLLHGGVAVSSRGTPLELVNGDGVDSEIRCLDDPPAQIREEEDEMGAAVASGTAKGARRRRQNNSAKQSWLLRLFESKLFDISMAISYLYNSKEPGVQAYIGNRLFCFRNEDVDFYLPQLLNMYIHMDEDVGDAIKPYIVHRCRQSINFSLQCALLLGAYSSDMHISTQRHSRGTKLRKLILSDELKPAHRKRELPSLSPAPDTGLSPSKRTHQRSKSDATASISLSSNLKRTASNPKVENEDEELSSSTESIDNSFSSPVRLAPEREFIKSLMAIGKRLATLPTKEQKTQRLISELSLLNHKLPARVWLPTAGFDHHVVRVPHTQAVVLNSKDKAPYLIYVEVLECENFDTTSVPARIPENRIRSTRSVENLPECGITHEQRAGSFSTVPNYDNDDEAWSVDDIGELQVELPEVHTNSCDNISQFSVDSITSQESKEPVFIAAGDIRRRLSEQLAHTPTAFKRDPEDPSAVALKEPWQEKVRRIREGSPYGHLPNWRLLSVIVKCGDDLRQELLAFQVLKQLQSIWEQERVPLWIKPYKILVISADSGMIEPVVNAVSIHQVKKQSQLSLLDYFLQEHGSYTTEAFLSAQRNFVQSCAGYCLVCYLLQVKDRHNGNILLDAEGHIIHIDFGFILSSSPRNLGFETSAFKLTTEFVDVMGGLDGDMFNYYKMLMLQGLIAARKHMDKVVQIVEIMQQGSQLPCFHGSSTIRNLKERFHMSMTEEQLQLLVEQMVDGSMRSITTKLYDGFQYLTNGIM
Chain of Casein kinase II subunit alpha (Homo sapiens) (P68400 whole entry, looked up): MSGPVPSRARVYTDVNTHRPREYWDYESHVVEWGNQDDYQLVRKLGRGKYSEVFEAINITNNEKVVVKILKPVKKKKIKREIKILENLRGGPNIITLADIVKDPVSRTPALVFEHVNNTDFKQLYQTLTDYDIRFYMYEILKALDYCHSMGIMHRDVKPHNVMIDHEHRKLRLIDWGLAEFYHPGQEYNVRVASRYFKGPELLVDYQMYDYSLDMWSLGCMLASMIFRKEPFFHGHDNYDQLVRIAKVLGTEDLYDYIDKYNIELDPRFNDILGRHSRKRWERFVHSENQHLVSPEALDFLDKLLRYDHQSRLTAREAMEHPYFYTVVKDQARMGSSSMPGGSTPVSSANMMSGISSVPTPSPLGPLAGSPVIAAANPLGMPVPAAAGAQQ
Chain of Sphingosine kinase 1 (Homo sapiens) (Q9NYA1 whole entry): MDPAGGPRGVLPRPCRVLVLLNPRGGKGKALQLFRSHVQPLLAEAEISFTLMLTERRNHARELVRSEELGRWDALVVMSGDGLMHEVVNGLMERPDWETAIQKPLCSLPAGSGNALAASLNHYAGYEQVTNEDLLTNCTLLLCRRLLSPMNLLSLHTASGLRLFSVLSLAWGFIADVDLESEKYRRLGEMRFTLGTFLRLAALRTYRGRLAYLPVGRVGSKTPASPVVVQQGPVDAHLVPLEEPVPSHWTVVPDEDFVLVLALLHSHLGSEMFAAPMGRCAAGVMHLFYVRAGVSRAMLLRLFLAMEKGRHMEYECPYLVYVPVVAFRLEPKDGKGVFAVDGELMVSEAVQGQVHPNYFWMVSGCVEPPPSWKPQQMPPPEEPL
Chain of SRSF protein kinase 1 (Homo sapiens) (Q96SB4 whole entry): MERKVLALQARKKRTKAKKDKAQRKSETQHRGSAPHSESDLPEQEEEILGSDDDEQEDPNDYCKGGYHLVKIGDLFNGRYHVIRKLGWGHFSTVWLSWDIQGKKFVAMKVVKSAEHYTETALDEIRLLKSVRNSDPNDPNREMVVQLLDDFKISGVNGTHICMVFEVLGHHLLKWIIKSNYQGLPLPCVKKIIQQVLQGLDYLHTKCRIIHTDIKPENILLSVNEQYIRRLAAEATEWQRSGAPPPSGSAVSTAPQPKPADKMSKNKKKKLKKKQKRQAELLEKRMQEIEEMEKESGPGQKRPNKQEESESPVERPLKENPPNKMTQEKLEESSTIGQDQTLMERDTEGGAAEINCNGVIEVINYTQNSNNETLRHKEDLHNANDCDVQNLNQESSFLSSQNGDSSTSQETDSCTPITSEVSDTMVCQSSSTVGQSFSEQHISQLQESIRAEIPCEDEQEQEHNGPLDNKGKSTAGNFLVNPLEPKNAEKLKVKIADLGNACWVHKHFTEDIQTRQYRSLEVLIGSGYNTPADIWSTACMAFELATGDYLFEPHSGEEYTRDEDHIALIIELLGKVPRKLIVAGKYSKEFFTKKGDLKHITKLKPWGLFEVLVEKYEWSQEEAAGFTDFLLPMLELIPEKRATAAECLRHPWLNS

Regarding `COc1cccc(/C=N/Nc2ncnc3c2cnn3-c2cccc(OC)c2)c1`, the inhibition in test [1] was 4.21%; in test [2], -3.08%; in test [3] it was -2.5%; in test [4] it was 4.36%; in test [5], 1.65%; in test [6] it was 0.9%. The inhibition was 1.58% in test [7]; 3.72% in [8]; 2.27% in test [9]; 2.07% in test [10]; 0.34% in test [11]; -0.71% in test [12]. Also, the inhibition in test [13] was -0.63%; in test [14], 5.99%; in test [15] it was 3.05%; in test [16], 7.48%; in test [17], -3.48%; in test [18], 6.4%. For the same molecule, the results for the inhibition in test [19] and in test [20] were 6% and 4.37%, respectively.

As to `O=C(Nc1n[nH]c2nc(-c3ccco3)ccc12)C1CC1`, the inhibition in [1] is 0.97%; in [2], -1.07%; in test [3], -1.33%; in test [4], -1.36%; in [5], 0.99%; in [6], -0.99%. The inhibition in [7] is 1.03%; in test [8] it was 3.38%; in test [9], 1.68%; in test [10], -0.31%; in test [11], -1.96%; in test [12], 0.87%. Also, the inhibition in [13] was -0.13%; in test [14], 0.99%; in test [15], -0.44%; in test [16], 4.36%; in test [17], -0.84%; in test [18], -0.41%. The values for the inhibition in [19] and in test [20] were -0.38% and -0.37%, respectively.

Turning to `CS(=O)(=O)CCNCc1ccc(-c2ccc3ncnc(Nc4ccc(OCc5ccccc5)c(Br)c4)c3c2)o1`, the inhibition in test [1] was 3.4%; in test [2], -3.23%; in test [3] it was -2.26%; in test [4] it was 3.6%; in [5], 1.93%; in test [6] it was 0.72%. Moreover, the inhibition in [7] was 2.81%; in test [8], -4.04%; in test [9], -0.22%; in [10] it was -0.92%; in test [11], -1.39%; in test [12], -0.25%. The inhibition is -1.58% in [13]; 13.7% in test [14]; 5.24% in test [15]; 3.37% in test [16]; 1.56% in [17]; 9.38% in [18]. In addition, the inhibition in [19] came out at 11%; in test [20], 6.98%.

Broadly, the inhibition is the relative decrease from the control value, in per cent.
